Compound activity (PubChem)
Most compounds without a hit are left out; they make up all but 1.6% or so of the library.
MOR-DOR ag: agonists of OPRM1-OPRD1 heterodimerization, primary screen, cell-based, luminescence; Mu-type opioid receptor (Homo sapiens) + Delta-type opioid receptor (Homo sapiens), …; 340,000 compounds, 0.3% hits; cells; activation, % at 9.3 µM; in the data active = activation above about 18%;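 note: 0% = vehicle-treated cells and 100% = reference agonist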
Target sequence (P35372 whole entry, looked up): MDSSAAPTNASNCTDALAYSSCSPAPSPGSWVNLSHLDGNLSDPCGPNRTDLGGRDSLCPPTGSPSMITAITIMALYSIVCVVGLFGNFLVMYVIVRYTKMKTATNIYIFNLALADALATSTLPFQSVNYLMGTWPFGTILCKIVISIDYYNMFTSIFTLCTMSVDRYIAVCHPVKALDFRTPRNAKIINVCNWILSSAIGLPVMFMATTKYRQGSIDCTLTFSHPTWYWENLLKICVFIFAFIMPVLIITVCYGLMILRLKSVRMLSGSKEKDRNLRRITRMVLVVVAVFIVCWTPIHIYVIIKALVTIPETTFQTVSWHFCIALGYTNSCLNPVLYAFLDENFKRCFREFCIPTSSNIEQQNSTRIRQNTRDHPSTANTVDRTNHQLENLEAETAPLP
Target sequence (P41143 whole entry, looked up): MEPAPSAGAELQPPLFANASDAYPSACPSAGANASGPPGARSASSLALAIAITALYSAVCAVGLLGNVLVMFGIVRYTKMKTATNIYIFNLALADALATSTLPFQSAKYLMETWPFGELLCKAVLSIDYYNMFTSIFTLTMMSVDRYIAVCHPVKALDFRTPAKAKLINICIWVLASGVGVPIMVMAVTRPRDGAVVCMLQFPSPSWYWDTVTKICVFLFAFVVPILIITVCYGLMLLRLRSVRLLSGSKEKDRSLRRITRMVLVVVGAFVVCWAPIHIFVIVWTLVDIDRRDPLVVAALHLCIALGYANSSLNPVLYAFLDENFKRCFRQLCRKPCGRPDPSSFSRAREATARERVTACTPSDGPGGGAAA
MOR-DOR inv ag: inverse agonists of MOR-DOR heterodimerization, primary screen, cell-based, luminescence. Mu-type opioid receptor (Homo sapiens) + Delta-type opioid receptor (Homo sapiens), …. cell-based MOR-DOR heterodimer luminescence, inverse agonism. inhibition, % at 9.3 µM. 340,000 compounds, 0.21% hits. AID 504357, 2011; in the data active = inhibition above about 22%, passing the limit was not always enough;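 note: 0% = cells with DMSO and 100% = wells without cells with DMSO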
HTR5A inv ag: HTR5A inverse agonists in luminescence cell assay, primary screen, counter-screen for OPRM1-OPRD1 heterodimer inverse agonist project, full-deck HTS. 5-hydroxytryptamine receptor 5A (Homo sapiens), P47898. HTR5A cell line, inverse agonism. inhibition, % at 9.3 µM. 340,000 compounds, 0.083% hits; in the data active = inhibition mostly above about 23%, no sharp cut-off; inactive = mostly below about 18%;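 note: 0% = cells with DMSO and 100% = no-cell wells with DMSO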
HTR5A ag: HTR5A agonists in luminescence cell assay, primary screen, counter-screen for OPRM1-OPRD1 heterodimer agonist project, full-deck HTS; 5-hydroxytryptamine receptor 5A (Homo sapiens), P47898; 340,000 compounds, 0.61% hits; activation, % at 9.3 µM; cell-based; AID 504692, 2011; in the data active = activation mostly above about 9.5%, no sharp cut-off; inactive = mostly below about 7.6%;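 note: 0% = cells with vehicle only and 100% = reference agonist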
HTR2A ag: mouse Htr2a agonists via beta-arrestin recruitment, primary screen, cell-based, luminescence; CHO-K1 mHTR2A beta-arrestin complementation; percent of 30 µM serotonin response; activation, % at 7.6 µM; 360,000 compounds, 0.66% hits; AID 624169, 2012;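 active = activation above a run cutoff, the mean activation of all tested compounds plus 3 SD, cut at about 14% in these data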;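 note: 0% = plate median of compound wells and 100% = 30 µM serotonin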
An asterisk follows results filed as active; nt = no result given.

SMILES | MOR-DOR ag | MOR-DOR inv ag | HTR5A inv ag | HTR5A ag | HTR2A ag
O=C(CN(C1CCCCC1)S(=O)(=O)c1ccc(F)cc1)NCC1CCCO1 (stereo not drawn) | 16.2 | -84.8 | -61.1 | 16.8* | -1.9
CCCOC(=O)c1ccc(NC(=O)/C=C/c2cccs2)cc1 | 5.2 | -26.3 | 13.1 | 11.1* | -6.5
CCN1CCN(CCC(=O)Nc2cc(OC)cc(OC)c2)CC1 | -2.7 | 12.4 | -33.8 | 9.2* | -4.0
CC(C)Cc1nnc(NC(=O)CSc2ncn[nH]2)s1 | -2.6 | 11.7 | 0.0 | 12.8* | 8.8
COc1ccc(CN2C3CCCC2CC(NC(=O)Nc2ccccc2)C3)cc1 (stereo not drawn) | 0.4 | -2.2 | 5.7 | -1.9 | 1.7
C=CCn1c(O)c(N=NC(=O)CNC(=O)Cc2ccccc2)c2ccccc21 | -3.0 | 15.7 | 13.4 | 10.9* | -8.1
CCOC(=O)C1=C[C@@H](C(C)(C)C)N(S(=O)(=O)c2ccc(C)cc2)[C@H]1c1ccc(F)cc1 | nt | nt | nt | nt | -3.9
CCOC(=O)[C@H]1[C@H]2COc3ccc(C)cc3[C@@H]2N2C(=O)[C@@H](C)NC(=O)[C@@]12C | -0.3 | 1.8 | 2.8 | 2.8 | -2.7
CCCCCCCCN1C(=O)[C@H](CC(=O)NCc2ccc(OC)c(OC)c2)C[C@@]2(C(=O)OCC)CCCC=C12 | nt | nt | nt | nt | -3.8
CC(C)CNc1ncnc2c1ncn2[C@H]1CN(Cc2cccs2)C[C@@H](CO)O1 | nt | nt | nt | nt | -3.1
O=C(NCc1ccccc1Cl)c1[nH]c(C(F)(F)F)nc1-c1ccccc1 | nt | nt | nt | nt | -4.6
CC(CNC(=O)CC[C@H]1O[C@@H](n2ccc(=O)[nH]c2=O)[C@H](O)[C@@H]1O)c1ccccc1 (stereo partly drawn) | nt | nt | nt | nt | 0.2
CC[n+]1ccc(/C=C/c2ccc(N(C)C)cc2)c2ccccc21 | -5.9 | 27.2 | 34.4* | -13.5 | -13.5
CCN(CC)C(=O)CSc1ncnc2sc(-c3ccccc3)cc12 | 2.0 | -10.5 | -7.9 | 9.3* | -5.8
N#Cc1c(C(F)(F)F)cc(-c2ccccc2Cl)[nH]c1=O | 0.8 | -4.5 | -19.7 | 12.4* | 5.7
COCOc1cccc(CN2CCC2(C)C(=O)Nc2ccc(OC)c(OC)c2)c1 (stereo not drawn) | nt | nt | nt | nt | -3.0
COCCN1C(=O)c2ccccc2C1c1nc2ccccc2[nH]1 (stereo not drawn) | nt | nt | nt | nt | 2.3
COc1ccc(CCNC(=O)CSc2ccc3ccccc3c2)cc1OC | -0.9 | 5.0 | 5.8 | 5.3 | -4.9
CN1CCN(C2=C(Cl)C(=O)c3ccccc3C2=O)CC1 | 28.1* | -136.3 | 13.7 | -3.5 | 3.1
Cc1onc(C(=O)N2CCN(c3ccccc3)CC2)c1[N+](=O)[O-] | -3.4 | 17.4 | 3.8 | 0.2 | 0.8
Cc1ccc(S(=O)(=O)N(C)c2ccc(C(=O)NC3CCCCC3)cc2)cc1 | nt | nt | nt | nt | 2.5
Cc1ccc(N2CCN(C(CCc3ccccc3)C(=O)Nc3c(C)cccc3C)CC2)cc1 (stereo not drawn) | nt | nt | nt | nt | -3.9
O=C(COC(=O)Cc1ccc(F)cc1)NC1CCCC1 | -1.7 | 9.0 | -2.2 | 0.8 | 21.1*
Cc1ccc(NC(=O)CSc2nc(=O)cc(N)n2-c2ccccc2)cc1 | 0.3 | -1.9 | 23.4 | -1.8 | -5.9
CC1(C)CC(=O)C=C(c2ccc(-c3cccc(C(N)=O)c3)cc2)C1=O | nt | nt | nt | nt | -4.3
SMILES | MOR-DOR ag | MOR-DOR inv ag | HTR5A inv ag | HTR5A ag | HTR2A ag
CCOc1ccc2oc(C(=O)Nc3ccc(N4CCOCC4)cc3)c(C)c2c1 | 1.6 | -8.2 | 11.3 | 13.8* | -0.4
O=[N+]([O-])c1nccn1CCCCCCCCCCCN1CCOCC1 | nt | nt | nt | nt | 5.7
CCSc1ccc([C@@H]2[C@@H]3C(=O)N(CC)C(=O)[C@@H]3[C@]3(C(=O)OC)CCCCN23)cc1 | 4.0 | -18.3 | -4.4 | 7.0 | 2.2
O=C(Nc1cccc(S(=O)(=O)N2CCCCC2)c1)c1ccc(S(=O)(=O)C(F)F)cc1 | 0.2 | -0.7 | -4.3 | 11.6* | 0.1
N#Cc1ccc(CN2CCN(C(=O)c3ccc(S(=O)(=O)NCc4ccco4)cc3)CC2)cc1 | 0.3 | -1.7 | -42.2 | 11.6* | 5.4
Cn1c(=O)[nH]c(=O)c2c1nc(NC1CCCC1)n2Cc1ccccc1 | -1.6 | 7.8 | -37.9 | 10.0* | 3.1
Cc1cccc(NC(=O)CNC(=O)[C@H]2O[C@@H](n3ccc(N)nc3=O)[C@H](O)[C@@H]2O)c1C | nt | nt | nt | nt | -2.5
Cc1ccc(CSc2nnc(-c3ccccn3)n2Cc2cccs2)cc1 | nt | nt | nt | nt | -4.4
CC1(C(=O)OCC(=O)NCCNC(=O)COC(=O)C2(C)CC2(Cl)Cl)CC1(Cl)Cl (stereo not drawn) | -1.1 | 5.7 | -23.6 | 12.0* | 2.2
CCn1c(SCC(=O)Nc2ccc3c(c2)oc2ccccc23)nnc1-c1ccc(N)cc1 | 14.4 | -79.9 | -21.3 | 10.6* | 6.1
CCC(NC(=O)Nc1nnc(C(F)(F)F)s1)(C(F)(F)F)C(F)(F)F | 2.5 | -14.1 | -37.1 | 11.7* | 4.2
Nc1ccc(N(CCO)CCO)cc1 | 3.7 | -16.9 | -33.9 | 12.3* | 4.6
Cn1c(CNC(=O)c2ccccc2F)nnc1SCC(=O)N1CCN(c2ccccc2)CC1 | 1.5 | -7.7 | -5.8 | 12.0* | 1.0
O=C(CSc1ccc(Cl)cc1)NN=C1CCCCCC1 | 2.2 | -11.1 | 12.1 | 11.8* | -1.3
O=C(NC(c1ccccc1)c1c(O)ccc2ccccc12)c1ccccc1Cl (stereo not drawn) | 9.9 | -55.3 | 0.9 | 11.3* | 5.9
c1ccc(Cc2nnc(N3CCCCC3)c3ccccc23)cc1 | 0.3 | -1.8 | -8.8 | 3.1 | 8.8
O=C(NCCc1c[nH]c2ccccc12)C(F)(F)F | -2.3 | 10.6 | -72.9 | 13.7* | -1.8
COC(=O)C1=C(C)N(Cc2ccccc2)C(=NCc2ccccc2)N[C@H]1c1cccc(C(F)(F)F)c1 | 15.5 | -83.5 | -76.3 | 13.3* | 5.1
Cc1ccc(S(=O)(=O)N/N=C\c2ccc3c(c2)OCO3)c(C)c1 | 2.5 | -13.1 | -10.5 | 10.8* | -7.9
O=C1/C(=C/c2ccc(S(=O)(=O)O)cc2S(=O)(=O)O)CCc2ccccc21 | nt | nt | nt | nt | 0.7
COCC(C)n1c(C)cc(C(=O)COC(=O)c2c(C)nn(-c3ccccc3)c2C)c1C (stereo not drawn) | 2.7 | -15.3 | -22.6 | 10.4* | -1.4
COC(=O)c1c(NC(=O)CSc2ncn[nH]2)sc(C)c1C | 0.7 | -4.0 | -31.8 | 12.7* | 5.0
COc1cccc(C=NNC(=O)c2ccncc2)c1O | -0.5 | 2.6 | -30.2 | 8.5* | -4.2
CC1CC(=O)C(C(C2=C(O)CC(C)CC2=O)c2ccccc2)=C(O)C1 (stereo not drawn) | 0.2 | -0.9 | -38.2 | 9.3* | -1.0
CCOC(=O)c1ccc(Nc2nc(C)nc3c2nnn3Cc2ccccc2)cc1 | 5.2 | -25.1 | -28.9 | 8.5* | 4.5
CCOC(=O)c1ccc(Nc2ncnc3nc[nH]c23)cc1 | -0.5 | 3.1 | -19.7 | 4.6 | -4.5
